The values below come from PubChem BioAssay (EPA / NIEHS).

Records with an inconclusive call do not appear. Activity calls are given as the source filed them. The calls were made as follows: active = hit-call score of the fitted dose curve at least 0.9, where 1 is the maximum; inconclusive = response in the unintended direction; inactive = score below 0.9.

The first assay can be described thus: ACEA_AR_agonist_AUC_viability: ACEA Biosciences xCELLigence Real-Time Cell Analysis on Androgen Receptor Agonism for Viability (AID 2283775).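 As to AC50: viability read 80 hours after compound addition.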 Summed up:
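Real-time impedance tracking of 22Rv1 growth, readings every 5 min for 5 h then hourly; area-under-curve viability endpoint at 80 hours, relative to DMSO. Compounds at eight concentrations, 1:4 steps, top 100 uM, n = 2.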
On to `Cc1ccc(N)cc1O`, for which the AC50 is 89.7 µM (active). Regarding `CC(C)c1cccc(C(C)C)c1N1C(=O)c2ccc(O)cc2C1=O`, the AC50 is 19.4 µM (active).

Turning to `CCCCCCCCO`, the call was inactive. On the same count and under the same terms, with `O=C(O)CC(O)C(=O)O` (centres undefined) the entry was “inactive”. `CN(C)c1ccc(Cc2ccc(N(C)C)cc2)cc1`: the concentration at half-maximal activity (AC50) was 56.8 µM (active). On the same count and under the same terms, for `CCOC(=O)COc1ccc2c(c1)CC(NCC(O)c1cccc(Cl)c1)CC2` (centres undefined) the value was 63.6 µM (active). For `Cc1[nH]cnc1C[C@H]1CCc2c(C)c3ccccc3n2C1=O`, the half-maximal activity concentration (AC50) is 44.5 µM (active). `CC(C)=CCCC(C)=CC=O`: the call was inactive. As to `O=C(O)c1cccc(N(Cc2cccnc2)c2ccc(OC(F)F)c(OC(F)F)c2)c1`, the AC50 was 88.2 µM (active). On to `CCOc1cccc(-n2cc(C(=O)N3CCN(c4cc(C(=O)O)c5ccccc5c4)CC3)nc2-c2ccc(C)cc2)c1`, for which the AC50 was 7.41 µM (active). For `CC1=CC(=O)CC(C)(C)C1`, the outcome was inactive. For `Cc1c(-c2cccnc2)c2ccccc2n1CCCCC(=O)O`, the AC50 was 24.1 µM (active). As for `Cn1cnc([N+](=O)[O-])c1Sc1ncnc2nc[nH]c12`, the AC50 is 1.15 µM (active). As for `Oc1ccc2c(c1)-c1ccccc1C2`, the AC50 was 50 µM (active). Same read-out and setting: for `CCC(C)(C)C(=O)O[C@H]1C[C@@H](C)C=C2C=C[C@H](C)[C@H](CC[C@@H]3C[C@@H](O)CC(=O)O3)[C@H]21` the value was 29.9 µM (active); for `CCCCCCc1ccc(O)cc1O`, 16.1 µM (active); for `CCn1nc(Cc2ccccc2)cc1C1CCN(C[C@H]2C[C@H](N(C)[C@@H](C(=O)O)C(C)C)C[C@@H]2c2cccc(F)c2)CC1`, 36 µM (active). `O=P(OC(CCl)CCl)(OC(CCl)CCl)OC(CCl)CCl`: the AC50 is 31.8 µM (active). On to `CC/C(=C\C(=N/O)C(N)=O)C(C)[N+](=O)[O-]` (centres undefined), for which the call was inactive. `CC(C)CC(C)(O)C#CC(C)(O)CC(C)C` (centres undefined): the compound was classed as inactive.

Consider `CC(C)(O)c1coc(S(=O)(=O)NC(=O)Nc2c3c(cc4c2CCC4)CCC3)c1`, for which the call was inactive. As for `Fc1ccccc1[C@@H](F)COC1CCC(Nc2ncnc3[nH]ncc23)CC1` (some centres undefined), the AC50 is 63.2 µM (active). Turning to `COCCOc1cc2cc(C(=O)NC3CCN(C(C)C)CC3)n(CC(=O)Nc3ccc(Cl)cn3)c2cn1`, the AC50 is 40.9 µM (active). In the case of `Cn1c(=O)c2c(ncn2C)n(C)c1=O`, the result was inactive. As for `CC(=O)c1ccc2c(c1)[C@H](NC(=O)c1ccc(F)cc1)[C@@H](O)C(C)(C)O2`, the call was inactive. Turning to `O=c1[nH]c2ccc(S(=O)CCN3CCC(Cc4ccc(F)cc4)CC3)cc2o1` (centres undefined), the compound was called inactive. Turning to `COc1cccc(-c2ccc(/C=C\CN3CCCCCC3)cc2Cl)c1`, the half-maximal activity concentration (AC50) was 62.7 µM (active).

Turning to `CC(C)CCO`, the compound was called inactive.

On to `Nc1nc2ncc(CNc3ccc(C(=O)N[C@@H](CCC(=O)O)C(=O)O)cc3)nc2c(=O)[nH]1`, for which the compound was classed as inactive.

Another assay can be described thus: ACEA_AR_antagonist_AUC_viability: ACEA Biosciences xCELLigence Real-Time Cell Analysis on Androgen Receptor Antagonism for Viability (AID 2283776).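 Also: 22Rv1 human prostate cancer cells growing on impedance electrode plates; hits lower the growth signal relative to DMSO meaning cytotoxicity.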 Summed up:
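Real-time electrical impedance tracks 22Rv1 proliferation after continuous compound exposure (top 100 uM final, 1:4 steps, 8 concentrations). The 80 h area-under-curve serves as the cytotoxicity readout relative to DMSO.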
With `Cc1ccc(N)cc1O`, the AC50 is 87.4 µM (active). In the case of `O=C1OC(=O)C2C3C=CC(C3)C12` (centres undefined), the call was inactive. Still for that read-out and setting: with `O=C(O)c1cc(N=Nc2ccc(S(=O)(=O)Nc3ccccn3)cc2)ccc1O` the entry was “inactive”. On to `CC(C)c1cccc(C(C)C)c1N1C(=O)c2ccc(O)cc2C1=O`, for which the AC50 is 17.6 µM (active). As for `CCCCCCCCO`, the outcome was inactive. Turning to `O=C(O)CC(O)C(=O)O` (centres undefined), the compound was classed as inactive.

`CN(C)c1ccc(Cc2ccc(N(C)C)cc2)cc1`: the AC50 is 50 µM (active).

For `CCOC(=O)COc1ccc2c(c1)CC(NCC(O)c1cccc(Cl)c1)CC2` (centres undefined), the AC50 is 24.1 µM (active). As to `Cc1[nH]cnc1C[C@H]1CCc2c(C)c3ccccc3n2C1=O`, the AC50 was 50.1 µM (active). In the case of `CC(C)=CCCC(C)=CC=O`, the compound was called inactive. As to `CC(O)CN(CCN(CC(C)O)CC(C)O)CC(C)O` (centres undefined), the compound was classed as inactive. Take `O=C(O)c1cccc(N(Cc2cccnc2)c2ccc(OC(F)F)c(OC(F)F)c2)c1`: the AC50 is 76.9 µM (active). With `CCOc1cccc(-n2cc(C(=O)N3CCN(c4cc(C(=O)O)c5ccccc5c4)CC3)nc2-c2ccc(C)cc2)c1`, the concentration at half-maximal activity (AC50) was 11.5 µM (active). For `CC1=CC(=O)CC(C)(C)C1`, the compound was called inactive. For `Cc1c(-c2cccnc2)c2ccccc2n1CCCCC(=O)O`, the concentration at half-maximal activity (AC50) is 22.8 µM (active).

Take `CCNc1ccccc1`: the compound was classed as inactive. In the case of `Cn1cnc([N+](=O)[O-])c1Sc1ncnc2nc[nH]c12`, the AC50 is 1.52 µM (active).

On to `Oc1ccc2c(c1)-c1ccccc1C2`, for which the AC50 is 41.8 µM (active). `CCC(C)(C)C(=O)O[C@H]1C[C@@H](C)C=C2C=C[C@H](C)[C@H](CC[C@@H]3C[C@@H](O)CC(=O)O3)[C@H]21`: the AC50 was 32.1 µM (active). Same read-out and setting: with `CCCCCCc1ccc(O)cc1O` the figure was 13.7 µM (active).

Take `CCn1nc(Cc2ccccc2)cc1C1CCN(C[C@H]2C[C@H](N(C)[C@@H](C(=O)O)C(C)C)C[C@@H]2c2cccc(F)c2)CC1`: the AC50 was 45 µM (active). As for `O=P(OC(CCl)CCl)(OC(CCl)CCl)OC(CCl)CCl`, the AC50 was 29.8 µM (active). For the compound `CCOC(=O)CC(CC(=O)OCC)(OC(C)=O)C(=O)OCC`, the call was inactive.

With `CC/C(=C\C(=N/O)C(N)=O)C(C)[N+](=O)[O-]` (centres undefined), the AC50 was 74.2 µM (active). Regarding `O=C(O)CCN(C1(C(=O)NO)CCCC1)S(=O)(=O)c1ccc(Oc2ccc(F)cc2)cc1`, the call was inactive. With `CC(C)CC(C)(O)C#CC(C)(O)CC(C)C` (centres undefined), the call was inactive. For the compound `COc1ccc(-n2nc(C(F)F)cc2-c2ccc(S(C)=O)cc2)cc1` (centres undefined), the compound was classed as inactive. For `CC(C)(O)c1coc(S(=O)(=O)NC(=O)Nc2c3c(cc4c2CCC4)CCC3)c1`, the result was inactive. As for `CC(C)=CCC/C(C)=C/CO`, the concentration at half-maximal activity (AC50) is 25.6 µM (active). Consider `Fc1ccccc1[C@@H](F)COC1CCC(Nc2ncnc3[nH]ncc23)CC1` (some centres undefined), for which the AC50 is 50 µM (active). Turning to `CCOCCO`, the result was inactive. Take `C1=CCCC=CCCC=CCC1`: the outcome was inactive. Turning to `CCCC(=O)OCC`, the call was inactive. Take `COCCOc1cc2cc(C(=O)NC3CCN(C(C)C)CC3)n(CC(=O)Nc3ccc(Cl)cn3)c2cn1`: the AC50 is 45 µM (active). With `Cn1c(=O)c2c(ncn2C)n(C)c1=O`, the outcome was inactive. As for `CC(=O)c1ccc2c(c1)[C@H](NC(=O)c1ccc(F)cc1)[C@@H](O)C(C)(C)O2`, the outcome was inactive.

On to `O=c1[nH]c2ccc(S(=O)CCN3CCC(Cc4ccc(F)cc4)CC3)cc2o1` (centres undefined), for which the outcome was inactive.

As to `COc1cccc(-c2ccc(/C=C\CN3CCCCCC3)cc2Cl)c1`, the AC50 is 45.2 µM (active). In the case of `CC(C)CCO`, the compound was called inactive. In the case of `Nc1nc2ncc(CNc3ccc(C(=O)N[C@@H](CCC(=O)O)C(=O)O)cc3)nc2c(=O)[nH]1`, the call was inactive.
